Potency and affinity values are given separately. Unmarked numbers belong to inactive results.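 The calls were made as follows: active = every repeat run showing a signal drop whose fitted half-maximal concentration is at most twice the top tested concentration; inconclusive = repeat runs disagree, or flat partial drop, or poor fit; inactive = the rest.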
Assay: general mammalian cell viability loss – activator set, cherry-pick, cytotoxicity control for miR-122 modulator project, dose response (AID 720690);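 also: 0% = neutral control wells and -100% = MG132 cytotoxic control wells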
Settings: HEK293T viability, CellTiter-Glo luminescence, 48 h; series mostly up to 26 µM; activity change, negative = cytotoxicity: at the top concentration

Row | SMILES | activity change, negative = cytotoxicity
1 | CCC(=O)N1C[C@H]2[C@@H](c3ccccc31)[C@H](CO)N2Cc1cc(F)ccc1F | 12.3%
2 | Cc1ccccc1NC(=O)Nc1ccc2c(c1)C(=O)N(C)[C@H]1CC[C@@H](CC(=O)O)O[C@H]1CO2 | -5.08% [at 23.5 µM]
3 | COc1ccc(-c2nc(NC(=O)CSc3nnc(C)s3)ns2)cc1 | 19.9%
4 | COc1ccc(S(=O)(=O)N(C)C[C@@H]2Oc3cc(-c4cccc(F)c4)ccc3S(=O)(=O)N([C@H](C)CO)C[C@H]2C)cc1 | -32.3%
5 | C[C@@H]1CN([C@@H](C)CO)S(=O)(=O)c2ccc(-c3ccccc3)cc2O[C@@H]1CN(C)C(=O)c1ccc2c(c1)OCO2 | -29.4%
6 | CC(C)(C)c1cc(NCCCn2ccnc2)n2ncc(-c3ccc(Cl)cc3)c2n1 | 2.97%
7 | CC(C)C(=O)Nc1ccc2c(c1)C(=O)N(C)[C@@H]1CC[C@H](CC(=O)NCc3cccc(F)c3)O[C@H]1CO2 | 4.42% [at 23.5 µM]
8 | C[C@H]1CCCCO[C@@H](CN(C)CC2CCCCC2)[C@@H](C)CN([C@@H](C)CO)C(=O)c2cc(NC(=O)Nc3cccc4ccccc34)ccc2O1 | -16.9% [at 12 µM]
9 | COCC(=O)NC[C@@H]1[C@H](c2ccc(C3=CCCC3)cc2)[C@@H](CO)N1C(=O)C1CC1 | -14.2% [at 23.5 µM]
10 | O=C(Nc1ccc(F)cc1)N1C[C@H]2[C@@H](c3ccccc31)[C@H](CO)N2C(=O)c1ccncc1 | -3.65%
11 | Cc1cccc(NC(=O)Nc2ccc3c(c2)C(=O)N(C)[C@H]2CC[C@@H](CC(=O)NCc4ccccc4Cl)O[C@H]2CO3)c1 | -11.4%
12 | C[C@@H]1CN([C@H](C)CO)C(=O)c2cc(-c3cccc(C#N)c3)cnc2O[C@H]1CN(C)C(=O)C1CCC1 | 5.68%
13 | CCNC(=O)Nc1ccc2c(c1)C(=O)N(C)[C@H]1CC[C@H](CC(=O)NCCOC)O[C@@H]1CO2 | -2.1%
14 | CCNC(=O)Nc1ccc2c(c1)C(=O)N(C)[C@@H]1CC[C@H](CC(=O)NCC3CC3)O[C@@H]1CO2 | 4.16%
15 | Cc1nn(C)cc1NC(=O)C[C@@H]1CC[C@@H]2[C@@H](COc3ccc(NC(=O)Nc4cccc(Cl)c4)cc3C(=O)N2C)O1 | -5.53%
16 | CNC(=O)C[C@H]1CC[C@@H]2[C@H](COc3ccc(NC(=O)Nc4ccc(F)c(F)c4)cc3C(=O)N2C)O1 | 3.16%
17 | COc1ccccc1CNc1nc(NCC2CC2)nc2ccsc12 | -34.7%
18 | Cc1ccc(-c2noc(CCC(=O)Nc3ccccc3C)n2)cc1 | 1.33%
19 | C/C=C/c1ccc([C@@H]2[C@@H](CO)N(C(C)=O)[C@@H]2CN(CC)C(=O)CN(C)C)cc1 | -3.94%
20 | CCCCN(CCCC)C(=O)CN(C)S(=O)(=O)c1ccc2c(c1)n(C)c(=O)c(=O)n2C | 43.1%
21 | Cc1ccc(-c2nnn(CC(=O)N(CC(=O)NCC3CCCO3)c3ccccc3)n2)o1 (stereo not given) | 16.4%
22 | C[C@@H]1CN([C@@H](C)CO)S(=O)(=O)c2ccc(C#Cc3ccncc3)cc2O[C@@H]1CN(C)C(=O)Nc1ccc2c(c1)OCO2 | -19.2%
23 | COCC(=O)N(C)C[C@@H]1[C@H](c2ccc(-c3ccccc3)cc2)[C@@H](CO)N1C(C)=O | -14.3%
24 | COCC(=O)N(C[C@H]1[C@H](c2ccccc2)[C@@H](CO)N1C(=O)NC(C)C)C(C)C | 5.41%
25 | CC(C)C(=O)Nc1ccc2c(c1)C(=O)N(C)[C@@H]1CC[C@@H](CC(=O)NCCc3ccccc3)O[C@H]1CO2 | 11.2%
